According to PubChem BioAssay (NCI):
Compounds without any hit were thinned out: in the full panel of roughly 83,000, 20% have a hit.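 Percent growth is the endpoint: 0 to 100 indicates growth inhibition (40 means 60% inhibition), 0 means no net growth, and negative values indicate cell death.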 Values without a mark were called inactive. Activity calls are given as the source filed them. The calls were made as follows: active = growth percent below 10; inactive = the rest.

Tested on: SK-MEL-2 melanoma
Test: NCI-60 one-dose screen, 48 h (100 = growth as untreated, 0 = no growth, -100 = all killed)
Details: 10 µM unless noted

SMILES	growth
Nc1nc2ccc(CNc3ccc(C(=O)NC(CC(=O)O)C(=O)O)cc3)cc2c(=O)[nH]1 (configuration not stated)	51.9%
Cc1cn(C2CC(F)C(CO)O2)c(=O)[nH]c1=O (configuration not stated)	115%
CN(C)C(=O)Nc1nc2cc(Cl)c(Cl)cc2[nH]1	-14.7% (active)
Cc1cccc(NC(=O)CCc2ccc(N3C(N)=NC(N)=NC3(C)C)cc2)c1	59.9%
COc1cc(/C=C/C(=O)c2c(C)[n+]([O-])c3ccccc3[n+]2[O-])ccc1O	83.8%
CCC1CN2C(=N1)c1ccccc1-c1cc(Cl)ccc12 (configuration not stated)	-14.9% (active)
CC(C(C(=O)N1CCCCC1)N1CCCCC1)N1CCCCC1 (configuration not stated)	111%
NC(CSC(c1ccccc1)(c1ccccc1)c1ccc(F)cc1)C(=O)O (configuration not stated)	-30.6% (active)
CS(=O)(=O)OCC(COS(C)(=O)=O)C(c1ccccc1)c1ccccc1	123%
S=c1ssnc1-c1ccccn1	31.6%
O=C(Cn1c2ccccc2c2ccncc21)N/N=C/c1cc(O)c(O)c(O)c1	98.9%
CN(C)c1ccc(/C=N/N=C(N)N)cc1	78.6%
Cc1cc2c(cc1C)N(C(=O)CCl)CCN2C(=O)CCl	-68.1% (active)
O=C(O)c1cc2ccccc2cc1Nc1ccccc1	99.2%
O=C(Nc1ccccc1Cl)c1c[nH]c(=O)c(-c2ccc(N3CCCOC4(CC4)C3)cc2)c1	70.1%
Clc1ccc2c(c1)nnn1c3ncccc3c(Br)c21	93%
Cc1nssc1=S	88.6%
FC(F)(F)c1cn(CC2CNC2)c2ncnc(Cl)c12	103%
CN1CCN(Cn2nc(-c3cc(Cl)cc(Cl)c3Cl)n(/N=C/c3ccc(Cl)cc3)c2=S)CC1	97.6%
NC(N)=N/N=C/c1ccc([N+](=O)[O-])cc1	115%
CC1=C2C(=C[C@@](C)(CO)[C@@H]2OC(=O)N(C)CCN(C)C(=O)OC(C)(C)C)C(=O)[C@](C)(O)C12CC2	71.4%
Nc1nc(=S)ss1	109%
COC(=O)c1oc2c(C(C)=O)c(OCCN3CCCCC3)ccc2c1C	88.7%
Cc1cc[n+](CCCC[n+]2ccc(C)cc2)cc1	124%

Tested on: EKVX NSCLC
Test: as above
Details: 10 µM unless noted

SMILES	growth
CCOc1ccc(NC(=O)Nc2cc(C(C)C)ccc2C)cc1	96.1%
NS(=O)(=O)c1ccc(-n2nc(-c3ccc(Cl)cc3)ccc2=O)cc1	99.7%
COC(OC)C1(c2ccccc2)NC(=O)NC1=O (configuration not stated)	112%
CC1=C[S+](c2ccccc2)c2cccc3cc4ccccc4c1c23 (configuration not stated)	-1.91% (active)
O=C(Nc1ccccc1F)Nc1ccccc1Cl	73.2%
O=C(C[n+]1ccccc1Cl)c1ccc2c(c1)CCCC2	78.9%
COc1cc(-c2nc3sc(C)cn3c2/C=C2\C(=O)Nc3ccccc32)c(Br)c(OC)c1OC	31.5%
CC1(C)N=C(N)N=C(N)N1c1cccc(CCCCc2ccccc2)c1	7.11% (active)
COc1ccc(/C=C2\CS(=O)(=O)C/C(=C\c3ccc(OC)cc3)C2=O)cc1	11.4%
CN1CCN(CC(O)COc2c(Br)c(Br)c(Br)c3c2OC(C)(C)C3)CC1 (configuration not stated)	87.7%
CC1(C)N=C(N)N=C(N)N1c1ccc(OCC(=O)Nc2ccccc2)c(Cl)c1	48.9%
COc1ccc2c(c1)nnc1c3cccnc3[nH]c21	34.2%
CC(=O)N[C@@H](CNC(=O)c1cc(NC(=O)c2cc(NC(=O)c3cc(NC(=O)c4nccn4C)cn3C)cn2C)cn1C)CC(=O)Nc1cn(C)c(C(=O)Nc2cc(C(=O)Nc3cc(C(=O)Nc4cc(C(=O)NCCCN(C)CCCNC(=O)c5cccc(C(=O)O)c5)n(C)c4)n(C)c3)n(C)c2)n1	102%
Nc1ccc(S(=O)(=O)Nc2cc(I)cc(I)c2)cc1	124%
Nc1nc2ccc(CNc3ccc(C(=O)NC(CC(=O)O)C(=O)O)cc3)cc2c(=O)[nH]1 (configuration not stated)	63.6%
Cc1cn(C2CC(F)C(CO)O2)c(=O)[nH]c1=O (configuration not stated)	89.1%
CN(C)C(=O)Nc1nc2cc(Cl)c(Cl)cc2[nH]1	57.7%
Cc1cccc(NC(=O)CCc2ccc(N3C(N)=NC(N)=NC3(C)C)cc2)c1	55.6%
COc1cc(/C=C/C(=O)c2c(C)[n+]([O-])c3ccccc3[n+]2[O-])ccc1O	84.5%

SMILES	growth
CCC1CN2C(=N1)c1ccccc1-c1cc(Cl)ccc12 (configuration not stated)	22.9%
CC(C(C(=O)N1CCCCC1)N1CCCCC1)N1CCCCC1 (configuration not stated)	112%
NC(CSC(c1ccccc1)(c1ccccc1)c1ccc(F)cc1)C(=O)O (configuration not stated)	7.52% (active)
CS(=O)(=O)OCC(COS(C)(=O)=O)C(c1ccccc1)c1ccccc1	99.1%
S=c1ssnc1-c1ccccn1	65.2%
O=C(Cn1c2ccccc2c2ccncc21)N/N=C/c1cc(O)c(O)c(O)c1	109%
CN(C)c1ccc(/C=N/N=C(N)N)cc1	89.3%
Cc1cc2c(cc1C)N(C(=O)CCl)CCN2C(=O)CCl	-23% (active)
O=C(O)c1cc2ccccc2cc1Nc1ccccc1	97.6%
O=C(Nc1ccccc1Cl)c1c[nH]c(=O)c(-c2ccc(N3CCCOC4(CC4)C3)cc2)c1	37.6%
Clc1ccc2c(c1)nnn1c3ncccc3c(Br)c21	29.2%
Cc1nssc1=S	96.5%
FC(F)(F)c1cn(CC2CNC2)c2ncnc(Cl)c12	109%
CN1CCN(Cn2nc(-c3cc(Cl)cc(Cl)c3Cl)n(/N=C/c3ccc(Cl)cc3)c2=S)CC1	118%
NC(N)=N/N=C/c1ccc([N+](=O)[O-])cc1	102%
CC1=C2C(=C[C@@](C)(CO)[C@@H]2OC(=O)N(C)CCN(C)C(=O)OC(C)(C)C)C(=O)[C@](C)(O)C12CC2	78.5%
Nc1nc(=S)ss1	108%
COC(=O)c1oc2c(C(C)=O)c(OCCN3CCCCC3)ccc2c1C	113%
Cc1cc[n+](CCCC[n+]2ccc(C)cc2)cc1	97.2%
